Screening results as filed in PubChem BioAssay.
PAFAH1B2 FP inh: inhibitors of human PAFAH1B2 | inhibition, % at 3.39 µM | recombinant PAFAH1B2, FP-rhodamine activity probe, fluorescence polarization | actives 1.2% (n = 340,000) | AID 492953;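 active = inhibition above the mean of all tested compounds plus 3 SD, cut at about 24% in these data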;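 also: 0% = enzyme with DMSO and 100% = wells lacking PAFAH1B2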
ZTA counter: counter-screen for EBNA-1 inhibitors: inhibitors of Epstein-Barr virus ZTA; ZTA-DNA binding, fluorescence polarization; inhibition, % at 11 µM; actives 0.15% (n = 320,000); AID 2234; in the data active = inhibition above about 33%
Target sequence (P03206 whole entry, looked up): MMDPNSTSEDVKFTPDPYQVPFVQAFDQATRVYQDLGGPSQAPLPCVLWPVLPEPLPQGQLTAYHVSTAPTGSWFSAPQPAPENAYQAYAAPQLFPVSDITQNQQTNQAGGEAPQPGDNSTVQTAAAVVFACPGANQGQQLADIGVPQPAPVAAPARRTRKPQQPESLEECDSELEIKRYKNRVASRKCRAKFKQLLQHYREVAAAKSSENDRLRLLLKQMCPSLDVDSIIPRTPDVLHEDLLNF
pPAFAH inh: inhibitors of human plasma PAF acetylhydrolase (pPAFAH) | inhibition, % at 3.39 µM | recombinant pPAFAH, FP-rhodamine probe fluorescence polarization | AID 463082 | Q13093 | actives 1.5% (n = 330,000);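 active = inhibition above the mean inhibition across the screen plus 3 SD, cut at about 25% in these data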;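 also: inhibitors block binding of the rhodamine activity-based probe so polarization drops; 0% = enzyme with DMSO and 100% = wells lacking pPAFAH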
PAFAH1B3 FP inh: PAFAH1B3 (human) inhibition | Q15102 | recombinant PAFAH1B3, FP-rhodamine probe, fluorescence polarization | inhibition, % at 3.39 µM | AID 492972 | actives 0.28% (n = 340,000);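 active = inhibition above the screen-wide average of all tested compounds plus 3 SD, cut at about 25% in these data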;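 also: 0% = enzyme with DMSO only and 100% = wells lacking PAFAH1B3 protein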
Target sequence (Q15102 whole entry, looked up): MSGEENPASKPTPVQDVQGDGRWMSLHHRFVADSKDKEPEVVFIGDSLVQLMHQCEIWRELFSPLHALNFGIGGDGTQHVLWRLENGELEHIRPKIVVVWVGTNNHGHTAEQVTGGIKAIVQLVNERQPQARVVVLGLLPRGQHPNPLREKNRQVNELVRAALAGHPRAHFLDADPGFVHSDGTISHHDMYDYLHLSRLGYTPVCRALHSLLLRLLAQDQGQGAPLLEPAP
PAFAH2 inh: PAFAH2 (human) inhibition | inhibition, % at 3.39 µM | recombinant PAFAH2, FP-rhodamine activity probe, fluorescence polarization | actives 0.99% (n = 340,000) | AID 492956;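 active = inhibition above the mean over all tested compounds plus 3 SD, cut at about 30% in these data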;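 also: inhibitors block probe labeling of enzyme so polarization drops; 0% = enzyme with DMSO and 100% = wells lacking PAFAH2 protein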
EBNA-1 inh: blocks EBNA-1 binding to DNA; EBNA-1 DNA binding, fluorescence polarization; inhibition, % at 14.8 µM; actives 0.34% (n = 300,000); in the data active = inhibition above about 28%
pPAFAH FP conf: pPAFAH (human) inhibition, confirmed; shares compounds with pPAFAH inh; recombinant pPAFAH, FP-Rh probe fluorescence polarization; inhibition, % at 3.39 µM; actives 72% (n = 2,300); AID 463230;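 active = mean inhibition of the triplicate above the hit cutoff set for the earlier primary screen, cut at about 25% in these data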;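 also: 0% = enzyme with DMSO and 100% = wells lacking pPAFAH enzyme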
PAFAH2 FP conf: PAFAH2 (human) inhibition, confirmed; shares compounds with PAFAH2 inh; recombinant PAFAH2, FP-rhodamine activity probe, fluorescence polarization; inhibition, % at 3.39 µM; actives 65% (n = 2,300);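 active = mean inhibition over three repeats above a set limit taken from the earlier primary screen, cut at about 30% in these data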;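 also: inhibitor blocks binding of rhodamine activity probe so polarization falls; 0% = enzyme with DMSO and 100% = wells lacking PAFAH2 protein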
PAFAH1B3 conf FP: confirmation of human PAFAH1B3 inhibitors; shares compounds with PAFAH1B3 FP inh; actives 30% (n = 390); recombinant PAFAH1B3, FP-Rh activity-based probe, fluorescence polarization; AID 493032; inhibition, % at 3.39 µM;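 active = average inhibition over triplicate runs above the hit cutoff set in the earlier primary screen, cut at about 25% in these data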;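 also: 0% = enzyme with DMSO and 100% = wells lacking PAFAH1B3 protein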
* = called active by the depositor; · = no result shown; ! = not confirmed by another sample. Most compounds without a hit are left out; they make up all but 2.9% or so of the library.

SMILES	PAFAH1B2 FP inh	ZTA counter	pPAFAH inh	PAFAH1B3 FP inh	PAFAH2 inh	EBNA-1 inh	PAFAH2 FP conf	others
COc1cccc(CC(=O)Nc2ccc(S(=O)(=O)Nc3nc(C)cc(C)n3)cc2)c1	2	5	2	10	2	0	·
CC(NC(=O)COC(=O)c1cccs1)c1ccccc1 (centres undefined)	3	-16	1	10	60*	-12	47*
CCOc1cc(/C=C(\C#N)C(=O)NCc2cccnc2)ccc1O	3	8	4	2	5	15	·
CC(C)=C1C(=O)NN(c2cccc(Cl)c2)C1=O	8	6	23	6	9	2	·
Cc1ccc(C(C)C)c(OCc2ccc(C(=O)N/N=C/c3cccc(O)c3O)cc2)c1	16	21	54*	33*	22	3	·	pPAFAH FP conf=52*;PAFAH1B3 conf FP=13
CC(Sc1cccc[n+]1[O-])C(=O)Nc1ccc(Oc2ccccc2)cc1 (centres undefined)	5	0	8	14	11	-1	·
CC(OC(=O)CSc1ccc([N+](=O)[O-])cc1)C(=O)NC1CC1 (centres undefined)	9	2	1	-2	0	·	·
O=C(Cn1cc(SCc2cccc(Cl)c2)c2ccccc21)N1CCOCC1	1	1	8	-3	11	8	·
CCCNC(=O)COC(=O)c1ccc(N2CCCC2)c([N+](=O)[O-])c1	6	4	5	17	65*	-2	51*
Cc1occc1C(=O)N1CCCC(N2CCN(c3ccccc3F)CC2)C1 (centres undefined)	-2	-10	-5	3	-10	-6	·
O=C(OCc1cc(=O)n2c(n1)sc1ccccc12)c1ccc(O)cc1	0	6	5	4	34*	-10	7
O=C(O)c1cncc(C#CCC2CCCCC2)c1	24	3	3	2	-2	-8	·
COc1cc([N+](=O)[O-])ccc1-c1ccc(/C=N\n2cnnc2)o1	-8	·	·	1	-11	·	·
Cc1ccccc1C(=O)NC1CCN(CC(=O)Nc2ccc(Br)cc2)CC1	2	9	4	10	-3	2	·
CCN1CCN(Cc2ccc(NC(=O)c3cc(NC(=O)C(=O)c4c[nH]c5ccccc45)cc(OC)c3)cc2C(F)(F)F)CC1	-23	32	-43	-30	-68	6	·
O=C(COC(=O)CC1CCCC1)Nc1ccccc1[N+](=O)[O-]	-2	-4	15	2	57*	·	51*
Cc1onc(-c2ccccc2)c1C(=O)N=C(N)c1ccc(C(F)(F)F)cc1	·	-17	10	·	·	2	·
COc1ccc(/C=C/C(=O)OCC(=O)NCC2CCCO2)cc1 (centres undefined)	4	-10	4	7	37*	2	30*
ON=C1c2ccccc2-c2ccccc21	2	-10	1	35*	2	-7	·	PAFAH1B3 conf FP=28*
N#Cc1ccc(/C=N/NC(=S)Nc2ccc(S(=O)(=O)N3CCOCC3)cc2)cc1	1	9	3	2	8	10	·
COc1cccc(NC(=O)COC(=O)c2ccc(F)cc2F)c1	4	4	21	2	73*	4	61*
CN(C)c1ccc(N2C(=O)CC(c3ccccc3)CC2=O)cc1	1	1	-1	1	0	15	·
CCOc1ccc(NC(=S)NC(=O)/C=C/c2ccc(OC)c(OC)c2)c([N+](=O)[O-])c1	2	9	-6	5	3	1	·
CCOC(=O)C1(C)Oc2ccc(S(=O)(=O)CC)cc2NC1=O (centres undefined)	-2	-1	3	2	5	-3	·
CC(C)NC(=S)N/N=C/c1cc(Br)ccc1O	8	-6	14	6	32*	12	32*
SMILES	PAFAH1B2 FP inh	ZTA counter	pPAFAH inh	PAFAH1B3 FP inh	PAFAH2 inh	EBNA-1 inh	PAFAH2 FP conf	others
COc1ccccc1/C=C(/C(=O)OCC(=O)Nc1cc(C)ccc1C)c1ccccc1	-5	-24	-4	2	0	-19	·
C[n+]1c2cc(N)ccc2cc2ccc(N)cc21	13	·	·	33*	18	·	·	PAFAH1B3 conf FP=28*!
O=C1C(Cl)=C(Nc2ccccc2)C(=O)c2ccccc21	11	5	4	26*	15	-1	·	PAFAH1B3 conf FP=20
OCC#Cc1ncc(C(F)(F)F)cc1Cl	1	12	4	28*	-3	3	·	PAFAH1B3 conf FP=25
CC(C)CCNC(=O)C(c1ccncc1)N(Cc1cccs1)C(=O)Cn1nnc(-c2ccc(F)cc2)n1 (centres undefined)	3	9	7	1	40*	-6	13
COc1cccc(/C=C/C(=O)OCC(=O)Nc2ccc(Cl)c(S(=O)(=O)N(C)C)c2)c1OC	-3	-4	7	-3	82*	-8	73*
Cc1csc(=O)n1CCC(=O)OCC(=O)c1ccc(Br)cc1	15	-4	-3	8	-8	-9	·
CCC(=O)c1ccc(OCC(=O)OCC(=O)N(CCC#N)c2ccc3c(c2)OCCO3)cc1	-2	·	7	3	0	·	·
COc1ccc(Cn2c(O)c(/C=N/NC(=O)c3cccnc3)c3ccccc3c2=O)cc1	13	·	·	26*	19	·	·	PAFAH1B3 conf FP=18
N#CCC(=O)Nc1ccc(C(=O)OCC(=O)NC2CCCCCC2)cc1	3	1	6	4	83*	·	84*
O=C(Nc1ccc(S(=O)(=O)Nc2ncccn2)cc1)c1ccccc1NS(=O)(=O)c1ccc(Cl)cc1	3	0	5	3	50*	3	50*
CC1(C)CC(NC(=O)C(Cl)(Cl)Cl)CC(C)(C)N1	3	7	6	7	-4	4	·
COc1ccc(/C=C/C(=O)Oc2cc(C)[nH]c(=O)c2[N+](=O)[O-])cc1OC	-2	3	-4	0	-4	-5	·
COc1ccc(N2C3=C(CC4=C2CC(C)(C)CC4=O)C(=O)CC(C)(C)C3)cc1	3	8	6	0	0	-6	·
COc1cc(/C=C/C(=O)OCC(=O)Nc2ccc3c(c2)OCCO3)ccc1OCC#N	-2	4	-4	4	42*	2	51*
CCCNC(=O)COC(=O)c1ccc(S(=O)(=O)N2CCCC2)cc1	2	15	9	1	0	1	·
